# Test results: PubChem BioAssay (NCATS)
# Results filed as inconclusive are left out. Unmarked numbers belong to inactive results. Activity calls are given as the source filed them. Calls come from the whole dose curve; as a rule, active = well fitted cell-killing curve with a large enough effect; inconclusive = small, poorly fitted or top-dose-only effect; inactive = flat fitted curve, though single readings scatter.
# Assay: Cell Viability - LYMP2-007 (AID 979);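 note: cells exposed to compound for 24 h before reading; nearly all actives have a fitted effect of over 60% in size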;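 for activity change, negative = cytotoxicity: 0% = DMSO only and the negative end = 92 µM tetraoctylammonium bromide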
# Conditions: LYMP2-007 lymphoblastoid cell viability; series mostly up to 92.2 µM; activity change, negative = cytotoxicity: at the top concentration
# Text: NIH Chemical Genomics Center [NCGC]
# NIH Molecular Libraries Screening Centers Network [MLSCN]
# National Institutes of Environmental Health Sciences [NIEHS]
# National Toxicology Program [NTP]
# We have developed a 1536-well cell-based assay for quantitative high throughput screening (qHTS) against a number of cell lines to determine in vitro cytotoxicity of small molecules. This particular assay uses a human lymphoblastoid cell line (LYMP2-007) purchased from Coriell Institute for Medical Research.
# NCGC Assay Protocol Summary:
# The CellTiter-Glo luminescent cell viability assay (Promega) is a homogeneous method to measure the number of viable cells in culture. The end point readout of this assay is based on quantitation of intracellular ATP, an indicator of metabolic activity, using the luciferase reaction. Luciferase catalyzes the oxidation of beetle Luciferin to oxyluciferin and light in the presence of ATP. The luminescent signal is proportional to amount of ATP present.
# Using the CellTiter-Glo luminescent cell viability assay, the amount of cellular ATP was measured in the lymphoblastoid cell line with complete culture medium following compound treatment for 24 hours. The assay was performed in opaque white Kalypsys 1536-well plates. In the screen, tetraoctylammonium bromide was used as positive control. Library compounds were measured for their ability to cause acute toxicity in the cell line, as reflected by a decrease in intracellular ATP levels, in a concentration-dependent manner. […] AC50 values were determined from concentration-response data modeled with the standard Hill equation.
# qHTS protocol for CellTiter Glo lymphoblastoid cellular assay
# [Step] [Parameter] [Value] [Description]
# 1. Reagent; 5 uL; 2500 lymphoblastoid cells/well
# 2. Time; 5 hr; 37 C incubation
# 4. Controls; 23 nL; Tetraoctylammonium bromide 6.4pM to 92 uM
# 5. Time; 24 hr; 37 C incubation
# 6. Reagent; 5 uL; CellTiter Glo reagent
# 7. Time; 30 min; Room Temperature
# 8. Detection; Luminescence; Viewlux plate reader
# Keywords: cell viability, cytotoxicity, lymphoblastoid cell line, luminescence, NTPHTS, NTPHTS_NCGC, NIEHS, DSSTox, MLSMR, MLSCN, NIH Roadmap, qHTS, NCGC
# Potency is the fitted concentration of half-maximal effect.
Compound,"activity change, negative = cytotoxicity",Potency
CCCCC(CC)COC(=O)c1ccccc1C(=O)O (centres undefined),-3.88%,–
CC(C)(C)c1ccc(O)c(O)c1,–,39.8 µM (active)
OCc1c[nH]c2ccccc12,-5.18%,–
C1=CC2C3C=CC(C3)C2C1 (centres undefined),1.25%,–
O=C(Oc1ccccc1)c1ccccc1O,-10.7%,–
Nc1c2ccccc2nc2ccccc12,–,15.8 µM (active)
O=C(NO)c1ccccc1,-17.9%,–
Nc1ccc(O)cc1,–,31.6 µM (active)
CC(C)(c1ccc(O)cc1)c1ccc(O)cc1,–,inactive
CC(C)C(C)(C)C(C)(C)C(C)(C)S,3.19%,–
Nc1cccc2c(N)cccc12,-3.5%,–
CCCCCCCCCCCCCCCC[n+]1ccccc1,–,12.6 µM (active)
COc1cc(C=O)ccc1O,3.04%,–
Cc1ccc(O)cc1,-1.18%,–
Brc1ccccc1-c1ccccc1,-1.81%,–
c1ccc2occc2c1,-2.12%,–
Cc1cc(C(C)(C)C)c(O)c(C(C)(C)C)c1,0.938%,–
O=C(c1ccccc1)c1ccccc1,-2.76%,–
Oc1ccccc1,6.6%,–
